From paper PMC5540273 (PLoS ONE, 2017)

Columns and labels:
Details in all cases: concentration: 1 μM, replicates: in singlicate; n = 1
DCAMKL2 = tested on: T1, DCAMKL2
T1 construct: gene DCLK2

DCAMKL3 = tested on: T2, DCAMKL3
T2 construct: gene DCLK3

DDR1 = tested on: DDR1
DDR2 = tested on: DDR2
DLK = tested on: T3, DLK
T3 construct: gene MAP3K12

DMPK2 = tested on: T4, DMPK2
T4 construct: gene CDC42BPG

DMPK = tested on: DMPK
DRAK1 = tested on: T5, DRAK1
T5 construct: gene STK17A

DRAK2 = tested on: T6, DRAK2
T6 construct: gene STK17B

DYRK1A = tested on: DYRK1A
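Also: KINOMEscan kinase panel screen.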

SMILES | %Inh (DCAMKL2) | %Inh (DCAMKL3) | %Inh (DDR1) | %Inh (DDR2) | %Inh (DLK) | %Inh (DMPK2) | %Inh (DMPK) | %Inh (DRAK1) | %Inh (DRAK2) | %Inh (DYRK1A)
CN(c1ccc(F)c(NC(=O)c2cccc(OC(C)(C)C#N)c2Cl)c1)c1ccc2nc(NC(=O)C3CC3)sc2n1 | 0% | 0% | 100% | 97% | 2% | 14% | 0% | 0% | 0% | 0%
CN(c1ccc(NC(=O)N2CCN(CCCN3CCOCC3)CC2)cc1)c1ccnc(Nc2ccc(CS(C)(=O)=O)cc2)n1.Cl [GW830899] | 0% | 5% | 36% | 54% | 24% | 0% | 0% | 0% | 13% | 0%
CC(C)c1nc(-c2ccc(F)c(NS(=O)(=O)c3c(F)cccc3F)c2)c(-c2ccnc(Nc3ccc(N4CCOCC4)nc3)n2)s1 [GSK1804250] | 0% | 30% | 82% | 56% | 68% | 26% | 6% | 15% | 0% | 7%
Cc1ccc(Nc2ccnc(Nc3ccc(C)c(F)c3)n2)cc1O.Cl [GW582868] | 0% | 0% | 10% | 12% | 40% | 0% | 0% | 0% | 0% | 20%
Cc1ccc(C)c(NC(=O)Nc2ccc(C)c(-c3ccc(C(=O)Nc4ccncc4)cc3)c2)c1 [GSK1398473] | 0% | 13% | 99.8% | 72% | 0% | 1% | 4% | 0% | 0% | 36%
CC(C)(C)c1ccc(C(=O)Nc2cn3cc(-n4ccnc4)ccc3n2)cc1 | 0% | 0% | 0% | 2% | 0% | 4% | 0% | 20% | 35% | 91.4%
Nc1ncnc2scc(-c3ccc(NC(=O)Cc4cc(F)ccc4F)cc3)c12.O=C(O)C(F)(F)F [SB-731254-M] | 11% | 16% | 58% | 24% | 0% | 23% | 6% | 3% | 10% | 12%
CNc1nccc(-c2ccc3c(N)n[nH]c3c2)n1 [GSK2206003] | 1% | 72% | 0% | 29% | 34% | 0% | 0% | 99.2% | 83% | 98.8%
CC(=O)Nc1cn2nc(Oc3cccc(NC(=O)c4cccc(C(F)(F)F)c4)c3)ccc2n1 | 24% | 9% | 98.3% | 100% | 0% | 1% | 0% | 0% | 11% | 0%
